# PubChem BioAssay (NCI)
# Compounds without any hit were thinned out: in the full panel of roughly 79,000, 15% have a hit. Activity calls are given as the source filed them. Cut-off read from the data, not from the text of the source: active = growth inhibition above about 70%; inactive = the rest.
# Assay: NCI Yeast Anticancer Drug Screen. Data for the sgs1 mgt1 strain (AID 161);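 note: 0% = growth of cultures given vehicle only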
# Conditions: S. cerevisiae sgs1 mgt1 strain, at 50.0 µM, stronger effect = higher value
# In short: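 Genetically altered yeast, compound exposure, growth inhibition relative to vehicle.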
row,Compound,growth inhibition
1,Cc1c(Cl)cccc1N=C=S,15.4% (inactive)
2,NNC(=O)CCCCl,-11.5% (inactive)
3,O=C(O)CC1=CCCCC1,0.9% (inactive)
4,CCOc1ccccc1NC(=O)CCl,8.6% (inactive)
5,CN(C)c1ccc(O)c2c1CC1CC3C(N(C)C)C(=O)C(C(N)=O)=C(O)C3(O)C(=O)C1=C2O (centres undefined),68.2% (inactive)
6,CCOC(=O)CNC,-12.7% (inactive)
7,CN(C)CCOC(=O)Nc1ccc(Cc2ccc(NC(=O)OCCN(C)C)cc2)cc1,-1.75% (inactive)
8,NC(CCl)=NCC12CC3CC(CC(C3)C1)C2,48.8% (inactive)
9,CC(C)(C)NCCC(O)c1cc(C(F)(F)F)nc2c(C(F)(F)F)cccc12 (centres undefined),-22.4% (inactive)
10,OCc1cccnc1,15.3% (inactive)
11,C/C(O)=C(/C=N/C(=S)Nc1ccccc1)C(=O)Nc1ccccc1C,40.3% (inactive)
12,CN1CCCN(C(c2ccccc2)c2ccc(Br)cc2)CC1 (centres undefined),19.8% (inactive)
13,CC(=O)NC(O)C(Cl)Cl (centres undefined),-6.95% (inactive)
14,CCCCCC#CC(=O)O,-8.05% (inactive)
15,COc1ccc(C(=O)C(=O)c2ccccc2)cc1,31.9% (inactive)
16,OCCc1ccc(Cl)cc1,9.7% (inactive)
17,NNc1ncnc2nc[nH]c12,-14.3% (inactive)
18,CCC(=O)C1C(=O)c2ccccc2C1=O,-17.5% (inactive)
19,O=C(O)CCCCCNC(=O)OCc1ccccc1,16.7% (inactive)

row,Compound,growth inhibition
1,C=C(OC(C)=O)c1ccccc1,5.8% (inactive)
2,Clc1ncnc2nc[nH]c12,15.5% (inactive)
3,C=CCN1CCCC1=O,1.5% (inactive)
4,CCCCCCCCCCCCCCCCCCSC(=N)N,-9.1% (inactive)
5,NC(=S)N/N=C/c1ccc(OC(=O)COc2ccccc2)cn1,14.3% (inactive)
6,Cn1c(=O)c2[nH]c(CCCCC(=O)O)nc2n(C)c1=O,-34.1% (inactive)
7,COC1=C(OC)C(=O)C(SC/C=C(\C)CCCC(C)CCCC(C)CCCC(C)C)=CC1=O (centres undefined),-43.5% (inactive)
8,C/C(=N\O)c1ccccn1,-17.9% (inactive)
9,O=C(O)Cc1cccc2ccccc12,2.65% (inactive)
10,CC(=O)NC(CCC(=O)c1ccccc1)C(=O)O (centres undefined),17.3% (inactive)
11,C[n+]1c(/C=C\C=C\N2CCCCC2)sc2ccccc21,34.4% (inactive)
12,Nc1nc(N)nc(N2CCCCC2)n1,-16.4% (inactive)
13,CCCC1OC(c2ccco2)OCC1CC (centres undefined),18.6% (inactive)
14,COC(=O)C1(CC(C)=O)NC(=S)NC(=O)C1C#N (centres undefined),-36.3% (inactive)
15,CC(c1ccccc1)N(C)C (centres undefined),0.4% (inactive)
16,CCOC(OCC)C(=O)c1ccccc1,-4.1% (inactive)
17,Cc1cc(CC(=O)NCCO)n(CCO)c(=O)c1,6.55% (inactive)
18,CCOC(=O)/C(O)=C(\C=N\C(=S)Nc1ccc(Cl)c(Cl)c1)C(=O)OCC,38.5% (inactive)

# Assay: NCI Yeast Anticancer Drug Screen. Data for the cln2 rad14 strain (AID 165);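 note: 0% = growth equal to vehicle treated cultures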
# Conditions: S. cerevisiae cln2 rad14 strain, at 50.0 µM, stronger effect = higher value
# In short: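 Compounds are applied to the cln2 rad14 yeast strain, and growth is then compared with that of vehicle-treated cultures to give inhibition.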
row,Compound,growth inhibition
1,Cc1c(Cl)cccc1N=C=S,11.5% (inactive)
2,NNC(=O)CCCCl,2.75% (inactive)
3,O=C(O)CC1=CCCCC1,10.2% (inactive)
4,CCOc1ccccc1NC(=O)CCl,-5.2% (inactive)
5,CN(C)c1ccc(O)c2c1CC1CC3C(N(C)C)C(=O)C(C(N)=O)=C(O)C3(O)C(=O)C1=C2O (centres undefined),18.4% (inactive)
6,CCOC(=O)CNC,-4.5% (inactive)
7,CN(C)CCOC(=O)Nc1ccc(Cc2ccc(NC(=O)OCCN(C)C)cc2)cc1,8.25% (inactive)
8,NC(CCl)=NCC12CC3CC(CC(C3)C1)C2,14.8% (inactive)
9,CC(C)(C)NCCC(O)c1cc(C(F)(F)F)nc2c(C(F)(F)F)cccc12 (centres undefined),21.1% (inactive)
10,OCc1cccnc1,9.55% (inactive)
11,C/C(O)=C(/C=N/C(=S)Nc1ccccc1)C(=O)Nc1ccccc1C,-4.5% (inactive)
12,CN1CCCN(C(c2ccccc2)c2ccc(Br)cc2)CC1 (centres undefined),24.1% (inactive)
13,CC(=O)NC(O)C(Cl)Cl (centres undefined),-23.3% (inactive)
14,CCCCCC#CC(=O)O,17.9% (inactive)
15,COc1ccc(C(=O)C(=O)c2ccccc2)cc1,1.85% (inactive)
16,OCCc1ccc(Cl)cc1,15.3% (inactive)
17,NNc1ncnc2nc[nH]c12,-44.7% (inactive)
18,CCC(=O)C1C(=O)c2ccccc2C1=O,-13.8% (inactive)
19,O=C(O)CCCCCNC(=O)OCc1ccccc1,29.9% (inactive)

row,Compound,growth inhibition
1,C=C(OC(C)=O)c1ccccc1,-7.25% (inactive)
2,Clc1ncnc2nc[nH]c12,16.9% (inactive)
3,C=CCN1CCCC1=O,-18.6% (inactive)
4,CCCCCCCCCCCCCCCCCCSC(=N)N,-116% (inactive)
5,NC(=S)N/N=C/c1ccc(OC(=O)COc2ccccc2)cn1,7.45% (inactive)
6,Cn1c(=O)c2[nH]c(CCCCC(=O)O)nc2n(C)c1=O,-20.9% (inactive)
7,COC1=C(OC)C(=O)C(SC/C=C(\C)CCCC(C)CCCC(C)CCCC(C)C)=CC1=O (centres undefined),16.6% (inactive)
8,C/C(=N\O)c1ccccn1,1.15% (inactive)
9,O=C(O)Cc1cccc2ccccc12,0.05% (inactive)
10,CC(=O)NC(CCC(=O)c1ccccc1)C(=O)O (centres undefined),5.05% (inactive)
11,C[n+]1c(/C=C\C=C\N2CCCCC2)sc2ccccc21,2.45% (inactive)
12,Nc1nc(N)nc(N2CCCCC2)n1,-41.2% (inactive)
13,CCCC1OC(c2ccco2)OCC1CC (centres undefined),-27.8% (inactive)
14,COC(=O)C1(CC(C)=O)NC(=S)NC(=O)C1C#N (centres undefined),-38.2% (inactive)
15,CC(c1ccccc1)N(C)C (centres undefined),7.6% (inactive)
16,CCOC(OCC)C(=O)c1ccccc1,9.2% (inactive)
17,Cc1cc(CC(=O)NCCO)n(CCO)c(=O)c1,6.25% (inactive)
18,CCOC(=O)/C(O)=C(\C=N\C(=S)Nc1ccc(Cl)c(Cl)c1)C(=O)OCC,6.65% (inactive)
